Reference: PubChem BioAssay (Tox21)
“And” between values parts separate entries of the source, which are not always exact repeats. Equal values may be shown once. Results filed as inconclusive are left out. Where a structure was tested more than once in an assay, its records may differ in their call. The source made the active and inactive calls. Calls follow the shape of the dose curve; as a rule, active = well fitted activation curve with a large enough effect in the repeat runs; inconclusive = weak or mixed curves; inactive = flat fitted curve, though single readings scatter.

assay: A CellTox Green Cytotoxicity Assay to monitor cytotoxicity in HepG2 cells - 40 hour (AID 1224879); conditions: CellTox Green fluorescence; series mostly up to 76.8 µM; cytotoxicity increase: at the top concentration; also: nearly all actives have a fitted effect of over 40% in size
Source text: National Center for Advancing Translational Sciences [NCATS]
NIH Chemical Genomics Center [NCGC]
U.S. Environmental Protection Agency [EPA]
National Institutes of Environmental Health Sciences [NIEHS]
National Toxicology Program [NTP]
Cell-based models are critical for drug discovery. Determining the natural cytotoxic effects resulting from test compounds is an essential research activity. A CellTox Green Cytotoxicity Assay to monitor cytotoxicity in real time of continues cell culture during 40 hours of the compound treatment was used to screen Tox21 10K library compounds in HepG2 cells. CellTox Green Cytotoxicity Assay is a nonlytic, homogeneous, biofluorescent method to measure cytotoxicity in cell culture after experimental manipulation. The assay system uses a proprietary asymmetric cyanine dye that is excluded from viable cells but preferentially stains the dead cell's DNA. […] Viable cells produce no appreciable increases in fluorescence. Therefore, the fluorescence signal produced by the binding interaction with dead cell DNA is proportional to cytotoxicity.
The mixture of HepG2 cell suspension and reagents were dispensed at 600cells/6 ul/well in 1536-well tissue culture treated black solid bottom plates using a Multidrop dispenser. After the assay plates were incubated at a 37 C/5% CO2 incubator for 5 hours, 23 nL of compounds dissolved in DMSO, positive and negative controls was transferred to the assay plate by a pintool work station. The plates were incubated at 37 C for 40 hours. The fluorescence intensity were measured at 0h, 8h, 16h, 24h, 32h and 40h time points using ViewLux plate reader during compound treatment.
% is scaled to controls: 0 for no effect and ±100 for the full control effect; potency is read from the fitted curve at half-maximal effect.

SMILES	cytotoxicity increase	Potency
Clc1cccc(SC2CCNCC2)n1	-5.83% [at 35.3 µM] (inactive)	–
CN(C)c1ccc(N(C)C)cc1	-9.45% (inactive)	–
CCOc1nc(F)cc2nc(S(=O)(=O)Nc3c(Cl)cccc3Cl)nn12	0.586% (inactive)	–
COc1cc(CC(C)N)cc2c1OCO2 (stereo not given)	1.24% (inactive)	–
c1ccoc1	1.45% (inactive)	–
CCC(C)(NC(=O)c1cc(Cl)c(C)c(Cl)c1)C(=O)CCl (stereo not given)	–	49.3 µM (active)
CCCN(CCCl)c1c([N+](=O)[O-])cc(C(F)(F)F)cc1[N+](=O)[O-]	-9.94% (inactive)	–
CCCCC(O)(Cn1cncn1)c1ccc(Cl)cc1Cl (stereo not given)	–	48.9 µM (active)
CC(Cl)Cl	9.55% (inactive)	–
CCn1cc[n+](C)c1	–	inactive and 55.5 µM (active)
CCOC(=O)C(Cl)C(C)=O (stereo not given)	–	24.8 µM (active)
O=C(CBr)Nc1ccc(Cl)cc1C(=O)c1ccccc1F	4.31% [at 35.3 µM] (inactive)	–
CC(=O)C(C)(C)C	-3.2% (inactive)	–
CC(C)N(CCC(C(N)=O)(c1ccccc1)c1ccccn1)C(C)C (stereo not given)	-13.4% [at 35.3 µM] (inactive)	–
Nc1ccc(N=Nc2ccc(-c3ccc(N=Nc4c(S(=O)(=O)O)cc5cc(S(=O)(=O)O)c(N=Nc6ccccc6)c(O)c5c4N)cc3)cc2)c(N)c1	-15.7% [at 35.3 µM] (inactive)	–
O=C1C(Cl)C(CCl)CN1c1cccc(C(F)(F)F)c1 (stereo not given)	13.1% (inactive)	–
Clc1ccc(C2(Cn3cncn3)CC(Br)CO2)c(Cl)c1 (stereo not given)	–	38.7 µM (active)
CCCCN=C=O	-1.57% (inactive)	–
O=C(N[C@H](c1ccccc1)[C@@H]1CN2CCC1CC2)c1c(Cl)ccc(C(F)(F)F)c1Cl	–	70.2 µM (active)
O=Cc1ccc2c(c1)OCO2	0.17% (inactive)	–

SMILES	cytotoxicity increase	Potency
NCCCNCCCN	1.66% (inactive)	–
COc1cc(Cl)c(OC)cc1Cl	20.7% (inactive)	–
CO/N=C(/C(=O)OC)c1ccccc1COc1ccccc1C	9.99% (inactive)	–
N#CCc1ccccc1	-3.88% (inactive)	–
CC(O)(CS(=O)(=O)c1ccc(F)cc1)C(=O)Nc1ccc(C#N)c(C(F)(F)F)c1 (stereo not given)	-1.38% [at 35.3 µM] (inactive)	–
CC(Cl)C(C)Cl (stereo not given)	-11.8% (inactive)	–
O=[N+]([O-])c1ccc(F)c([N+](=O)[O-])c1	16.5% (inactive)	–
c1ccc(C2CC2)c(OCC2=NCCN2)c1	3.06% [at 35.3 µM] (inactive)	–
CCOC(=O)CBr	1.89% (inactive)	–
O=NN1CCNCC1	-0.495% (inactive)	–
[O-][Cl+]O	0.502% (inactive)	–
CN1C[C@H](CNC(=O)OCc2ccccc2)C[C@@H]2c3cccc4c3c(cn4C)C[C@H]21	–	23.9 µM (active)
C#CCOC(C(=O)OCCN(C)C)(c1ccccc1)c1ccccc1	0.647% [at 35.3 µM] (inactive)	–
O=C(CCl)c1ccc(Cl)cc1Cl	–	23.9 µM (active)
CC1(C)CCC(Cc2ccc(Cl)cc2)C1(O)Cn1cncn1 (stereo not given)	–	54.9 µM (active)
O=C(C(Cl)(Cl)Cl)C(Cl)(Cl)Cl	-10.1% (inactive)	–
Cc1ccc(N)cc1C	-6.25% (inactive)	–
CC(=O)CCC(C)=O	-12.2% (inactive)	–
COc1ccc(-c2ccccc2)cc1NNC(=O)OC(C)C	-12.1% (inactive)	–
CCOc1ccc(C(C)(C)COCc2cccc(Oc3ccccc3)c2)cc1	-10.9% (inactive)	–
